This passage reports Percent Effect results from ChEMBL document CHEMBL3988442, “University of Dundee, Small-Polar-MMV Screening Library” (2021).

Common to all, as to design: scale not given: direction of the effect not stated beside the values
The target of assay [1] is Protein translocase subunit SecA (Escherichia coli (strain K12)) (UniProt P10408). As to the kind of experiment: Assay to Identify E. coli SecA ATPase Inhibitors. It is filed as functional. The settings on record: 30 µM.
Assay [2] deals with T1, Ubiquitin-activating enzyme e1, putative (Leishmania donovani (strain BPK282A1)) (UniProt E9BSI1).
T1 sequence (whole entry): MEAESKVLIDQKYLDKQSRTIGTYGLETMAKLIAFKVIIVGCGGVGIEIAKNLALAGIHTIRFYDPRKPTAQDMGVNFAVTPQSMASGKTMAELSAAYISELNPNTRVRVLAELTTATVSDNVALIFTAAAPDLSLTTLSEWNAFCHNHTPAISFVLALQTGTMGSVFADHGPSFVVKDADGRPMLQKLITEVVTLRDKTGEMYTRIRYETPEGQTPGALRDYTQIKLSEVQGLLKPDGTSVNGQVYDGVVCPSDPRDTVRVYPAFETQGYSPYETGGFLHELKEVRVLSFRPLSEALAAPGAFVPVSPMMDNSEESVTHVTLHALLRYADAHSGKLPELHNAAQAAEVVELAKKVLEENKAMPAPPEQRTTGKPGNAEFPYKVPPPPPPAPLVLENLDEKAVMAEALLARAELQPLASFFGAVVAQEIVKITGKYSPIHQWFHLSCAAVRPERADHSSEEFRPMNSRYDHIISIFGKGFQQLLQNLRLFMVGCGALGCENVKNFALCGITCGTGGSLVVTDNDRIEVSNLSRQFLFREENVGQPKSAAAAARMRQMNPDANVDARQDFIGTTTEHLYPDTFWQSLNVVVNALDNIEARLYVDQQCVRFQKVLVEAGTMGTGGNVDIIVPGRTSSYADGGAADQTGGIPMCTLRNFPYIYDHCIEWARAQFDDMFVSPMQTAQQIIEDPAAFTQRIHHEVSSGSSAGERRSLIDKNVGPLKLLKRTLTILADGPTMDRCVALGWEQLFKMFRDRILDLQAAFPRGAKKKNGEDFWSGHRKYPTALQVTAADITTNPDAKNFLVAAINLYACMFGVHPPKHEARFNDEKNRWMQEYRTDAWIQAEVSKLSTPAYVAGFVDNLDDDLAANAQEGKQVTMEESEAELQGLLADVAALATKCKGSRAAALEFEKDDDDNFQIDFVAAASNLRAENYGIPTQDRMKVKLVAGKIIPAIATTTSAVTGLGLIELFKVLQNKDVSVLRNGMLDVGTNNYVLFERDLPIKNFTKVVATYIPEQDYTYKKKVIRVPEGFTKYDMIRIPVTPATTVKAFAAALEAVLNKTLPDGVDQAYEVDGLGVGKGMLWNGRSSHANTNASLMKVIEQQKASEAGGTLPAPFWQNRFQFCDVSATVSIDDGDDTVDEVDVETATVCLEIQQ
Description: Leishmania donovani Ubiquitin Activating Enzyme (LdE1). The settings on record: 30 µM. It is filed as functional.

Assay [3] has as its target AMP-activated protein kinase, AMPK (Homo sapiens) (UniProt P54646+O43741+P54619+Q9UGJ0+Q9Y478+Q13131+Q9UGI9). As to the kind of experiment: AMP-dependent Kinase enzyme assay. An in vitro enzyme assay that detects ADP turnover that is directly proportional to AMPK activity. This uses naive AMPK that is activated during the assay with MK-8722. It counts as functional. To be noted: 30 µM.

Assay [4] concerns the target Sialic acid-binding Ig-like lectin 9 (Homo sapiens) (UniProt Q9Y336). Description: Hs-Siglec9 ALPHAscreen SOP 20170721. The settings on record: 10 µM. A general note: In Alpha technology, singlet oxygen from a donor bead excites a nearby acceptor bead.
The next assay concerns Trypanosoma cruzi. Description: Trypanosoma cruzi phosphomannomutase and mannose-1-phosphate guanylyltransferase assay. It counts as functional. To be noted: 10 µM.
The target of assay [5] is T2, Arginase-2, mitochondrial (Homo sapiens) (UniProt P78540).
T2 sequence (whole entry): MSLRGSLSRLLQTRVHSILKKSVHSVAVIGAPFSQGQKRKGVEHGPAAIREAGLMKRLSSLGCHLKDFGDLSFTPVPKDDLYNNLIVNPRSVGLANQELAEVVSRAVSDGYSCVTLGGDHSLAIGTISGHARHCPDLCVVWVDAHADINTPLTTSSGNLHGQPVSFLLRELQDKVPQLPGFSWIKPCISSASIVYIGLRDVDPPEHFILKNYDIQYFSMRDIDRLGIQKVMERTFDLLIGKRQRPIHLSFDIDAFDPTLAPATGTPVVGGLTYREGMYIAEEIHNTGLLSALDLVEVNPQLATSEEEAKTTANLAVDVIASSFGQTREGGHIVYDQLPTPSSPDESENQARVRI
Description: in vitro enzyme assay to detect the production of urea directly proportional to the activity of Arginase II. Also: in the data most compounds retested in dose-response had high values. The settings on record: 33.3 µM. It is filed as functional.

The target in assay [6] is T3, Proteasome subunit beta (Trypanosoma cruzi) (UniProt O96673).
T3 sequence (whole entry): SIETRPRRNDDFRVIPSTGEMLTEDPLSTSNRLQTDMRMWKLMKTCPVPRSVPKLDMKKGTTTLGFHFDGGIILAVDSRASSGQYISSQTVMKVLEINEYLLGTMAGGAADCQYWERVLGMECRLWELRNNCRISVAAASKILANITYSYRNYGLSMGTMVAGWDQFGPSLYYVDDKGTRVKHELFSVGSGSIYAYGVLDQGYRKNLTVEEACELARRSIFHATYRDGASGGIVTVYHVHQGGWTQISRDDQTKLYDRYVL
As to the kind of experiment: Trypanosoma cruzi proteasome chymotrypsin-like activity (TcProtChymo) assay. Also: in the data most compounds retested in dose-response had high values. It is filed as functional. To be noted: 9.37 µM.

The species entered for the next assay is Homo sapiens. As to the kind of experiment: To identify inhibition of the IFN signalling (Jak-Stat) pathway via expression of an eGFP reporter gene under the control of an IFN-stimulated response element (ISRE) containing MxA promoter. To be noted: 30 µM. It is filed as functional.
Assay [7] concerns the target T4, Tyrosyl-tRNA synthetase, putative (Trypanosoma cruzi (strain CL Brener)) (UniProt Q4DSP6).
T4 sequence (whole entry): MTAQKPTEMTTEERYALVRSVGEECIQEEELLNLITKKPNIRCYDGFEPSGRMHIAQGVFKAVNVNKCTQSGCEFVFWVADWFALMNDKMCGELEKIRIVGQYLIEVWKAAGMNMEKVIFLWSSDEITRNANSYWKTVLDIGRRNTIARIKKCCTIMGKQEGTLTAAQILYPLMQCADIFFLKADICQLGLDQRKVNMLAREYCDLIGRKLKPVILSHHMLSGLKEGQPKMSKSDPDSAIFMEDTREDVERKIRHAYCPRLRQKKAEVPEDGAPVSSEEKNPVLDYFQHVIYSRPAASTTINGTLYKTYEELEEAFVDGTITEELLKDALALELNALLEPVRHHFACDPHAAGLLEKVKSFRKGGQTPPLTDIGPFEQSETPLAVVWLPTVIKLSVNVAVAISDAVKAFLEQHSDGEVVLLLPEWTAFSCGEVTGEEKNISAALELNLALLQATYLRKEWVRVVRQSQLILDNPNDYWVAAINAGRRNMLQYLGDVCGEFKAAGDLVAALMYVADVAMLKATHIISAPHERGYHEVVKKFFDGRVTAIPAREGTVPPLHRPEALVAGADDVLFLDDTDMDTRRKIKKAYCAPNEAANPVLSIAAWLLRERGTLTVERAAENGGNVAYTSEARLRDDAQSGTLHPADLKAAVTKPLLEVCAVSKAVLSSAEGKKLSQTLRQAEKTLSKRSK
As to the kind of experiment: Trypanosoma cruzi tyrosyl tRNA synthetase (TcYRS) _High Tyrosine SOP. Also: in the data most compounds retested in dose-response had high values. It counts as functional. To be noted: 30 µM.

In assay [8] the target is T4, Tyrosyl-tRNA synthetase, putative (Trypanosoma cruzi (strain CL Brener)). As to the kind of experiment: Trypanosoma cruzi tyrosyl tRNA synthetase (TcYRS) SOP. It counts as functional. To be noted: 30 µM.
In assay [9] the target is Chromo domain-containing protein 1 (Saccharomyces cerevisiae (strain ATCC 204508 / S288c) (Baker's yeast)) (UniProt P32657). Description: ScCHD-1 Enzyme Inhibition Assay. Also: in the data most compounds retested in dose-response had high values. It counts as functional. The settings on record: 30 µM.
Sequence of Chromo domain-containing protein 1 (Saccharomyces cerevisiae (strain ATCC 204508 / S288c) (Baker's yeast)) (P32657 whole entry, the tested form may be a part): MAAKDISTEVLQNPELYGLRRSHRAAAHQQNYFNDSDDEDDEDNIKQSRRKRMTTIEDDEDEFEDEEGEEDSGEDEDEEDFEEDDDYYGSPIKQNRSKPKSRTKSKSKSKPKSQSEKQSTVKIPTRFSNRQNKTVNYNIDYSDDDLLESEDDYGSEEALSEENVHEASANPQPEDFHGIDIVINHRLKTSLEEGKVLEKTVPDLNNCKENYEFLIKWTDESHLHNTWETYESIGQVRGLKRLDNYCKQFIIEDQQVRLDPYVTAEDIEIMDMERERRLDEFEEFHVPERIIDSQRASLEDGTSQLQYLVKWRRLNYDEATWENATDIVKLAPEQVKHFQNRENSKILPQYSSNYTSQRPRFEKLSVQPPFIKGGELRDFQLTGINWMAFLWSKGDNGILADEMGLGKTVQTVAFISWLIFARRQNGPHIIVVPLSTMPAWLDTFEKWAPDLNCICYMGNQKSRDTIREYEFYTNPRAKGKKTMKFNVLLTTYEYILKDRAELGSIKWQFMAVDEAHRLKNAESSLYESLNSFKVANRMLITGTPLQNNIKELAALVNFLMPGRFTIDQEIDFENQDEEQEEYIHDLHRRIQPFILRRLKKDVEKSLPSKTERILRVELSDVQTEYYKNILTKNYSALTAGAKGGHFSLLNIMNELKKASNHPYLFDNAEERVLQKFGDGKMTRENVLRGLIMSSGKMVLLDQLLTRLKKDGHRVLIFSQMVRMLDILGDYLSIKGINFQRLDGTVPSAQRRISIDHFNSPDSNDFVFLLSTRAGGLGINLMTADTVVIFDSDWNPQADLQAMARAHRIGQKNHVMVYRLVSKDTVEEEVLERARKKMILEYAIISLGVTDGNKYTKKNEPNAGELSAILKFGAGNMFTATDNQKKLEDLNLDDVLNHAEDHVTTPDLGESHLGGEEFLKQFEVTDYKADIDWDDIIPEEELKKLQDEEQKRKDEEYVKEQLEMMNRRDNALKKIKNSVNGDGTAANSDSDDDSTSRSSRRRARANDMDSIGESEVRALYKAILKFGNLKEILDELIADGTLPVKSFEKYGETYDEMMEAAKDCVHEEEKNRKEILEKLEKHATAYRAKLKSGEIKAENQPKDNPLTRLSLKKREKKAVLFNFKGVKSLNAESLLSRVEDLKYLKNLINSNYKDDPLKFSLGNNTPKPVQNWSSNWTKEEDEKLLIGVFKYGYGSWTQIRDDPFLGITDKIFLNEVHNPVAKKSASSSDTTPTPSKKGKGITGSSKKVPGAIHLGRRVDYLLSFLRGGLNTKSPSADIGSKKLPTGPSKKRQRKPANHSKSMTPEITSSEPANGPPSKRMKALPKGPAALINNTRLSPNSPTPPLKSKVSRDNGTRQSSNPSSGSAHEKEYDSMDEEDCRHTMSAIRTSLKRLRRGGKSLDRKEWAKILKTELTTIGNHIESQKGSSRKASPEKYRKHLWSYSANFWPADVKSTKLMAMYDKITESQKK

For some of these results: Potency and affinity values are given separately.

Sequence of Protein translocase subunit SecA (Escherichia coli (strain K12)) (P10408 whole entry): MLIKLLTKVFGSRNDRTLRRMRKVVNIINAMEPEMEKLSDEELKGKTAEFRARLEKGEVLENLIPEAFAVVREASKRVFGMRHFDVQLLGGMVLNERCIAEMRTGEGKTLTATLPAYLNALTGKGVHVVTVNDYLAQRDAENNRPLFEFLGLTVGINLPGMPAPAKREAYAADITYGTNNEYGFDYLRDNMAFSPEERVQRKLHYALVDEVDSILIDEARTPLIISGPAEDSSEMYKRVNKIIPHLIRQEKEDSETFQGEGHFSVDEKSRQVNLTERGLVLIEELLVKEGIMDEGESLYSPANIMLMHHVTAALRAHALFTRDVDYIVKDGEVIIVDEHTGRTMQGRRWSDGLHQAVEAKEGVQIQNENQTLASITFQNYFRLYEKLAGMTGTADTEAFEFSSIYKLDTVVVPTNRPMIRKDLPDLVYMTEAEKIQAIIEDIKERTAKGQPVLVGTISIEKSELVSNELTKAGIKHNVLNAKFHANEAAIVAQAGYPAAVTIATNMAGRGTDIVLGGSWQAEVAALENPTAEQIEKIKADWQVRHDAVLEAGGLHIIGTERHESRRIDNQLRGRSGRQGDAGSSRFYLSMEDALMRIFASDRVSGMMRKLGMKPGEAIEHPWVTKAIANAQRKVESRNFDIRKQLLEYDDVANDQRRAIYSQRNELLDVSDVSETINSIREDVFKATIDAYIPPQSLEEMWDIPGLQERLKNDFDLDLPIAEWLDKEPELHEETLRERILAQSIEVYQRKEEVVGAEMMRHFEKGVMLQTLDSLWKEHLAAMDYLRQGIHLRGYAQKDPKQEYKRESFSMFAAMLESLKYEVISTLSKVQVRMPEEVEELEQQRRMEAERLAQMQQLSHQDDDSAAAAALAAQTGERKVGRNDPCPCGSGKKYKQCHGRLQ
Sequence of Sialic acid-binding Ig-like lectin 9 (Homo sapiens) (Q9Y336 whole entry): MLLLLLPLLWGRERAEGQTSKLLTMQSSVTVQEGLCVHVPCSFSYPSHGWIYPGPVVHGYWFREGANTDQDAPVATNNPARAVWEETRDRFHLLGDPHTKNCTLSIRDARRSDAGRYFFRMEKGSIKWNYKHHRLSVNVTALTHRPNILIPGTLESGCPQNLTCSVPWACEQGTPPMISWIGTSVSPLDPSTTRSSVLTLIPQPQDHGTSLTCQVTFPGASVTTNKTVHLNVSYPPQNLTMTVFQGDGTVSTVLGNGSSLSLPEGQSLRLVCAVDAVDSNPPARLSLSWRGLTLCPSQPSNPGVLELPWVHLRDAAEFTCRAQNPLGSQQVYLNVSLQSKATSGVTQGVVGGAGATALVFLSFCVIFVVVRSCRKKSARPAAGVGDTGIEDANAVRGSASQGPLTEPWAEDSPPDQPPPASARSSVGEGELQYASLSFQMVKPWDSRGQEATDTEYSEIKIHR

With `Cc1cn(-c2ccccc2)nc1NS(=O)(=O)c1cccc(C(=O)O)c1`, the Percent Effect is -4.24% in assay [1]; 0% in assay [2]; 9.15% in assay [3]; -6.49% in assay [4]; -9.01% in the assay with Trypanosoma cruzi; 5% in [5]. The Percent Effect was 14.4% in assay [6]; 10.4% in the assay listed under Homo sapiens; -5.38% in assay [7]; -5% in [8]; -7.14% in [9].

Turning to `O=C(CCc1ccc(Cl)s1)N1CCCC(n2cncn2)C1` (stereo unspecified), the Percent Effect in [1] is -2.21%; in [2] it was -2.53%; in assay [3], 3.52%; in assay [4] it was 6.43%; in the assay with Trypanosoma cruzi, -0.0944%; in [5], 5.32%. For the same compound, the Percent Effect in [6] is -3.36%; in the assay filed under Homo sapiens it was -2.4%; in [7] it was 0.493%; in assay [8], -1.27%; in assay [9], 0.688%.

Take `Cc1ncsc1C(=O)Nc1cccc(OCC(F)F)n1`: the Percent Effect in [1] is -4.44%; in assay [2], 2.63%; in assay [3], 10.6%; in assay [4] it was 1.18%; with Trypanosoma cruzi, -4.19%; in assay [5], -8.28%. Also, the Percent Effect in assay [6] is 22.5%; in the assay listed under Homo sapiens, 31.7%; in assay [7], 3.19%; in assay [8], 7.79%; in assay [9], -0.476%.

With `O=C(c1ccnnc1)N1C[C@@H](OCC2CCCC2)[C@H]2OCCC[C@H]21`, the Percent Effect was -7.56% in assay [1]; 8.11% in assay [2]; 0.254% in assay [3]; -1.77% in [4]; -1.95% in the assay on Trypanosoma cruzi; 3.33% in [5]. The Percent Effect in assay [6] is 11.8%; in the assay listed under Homo sapiens, -12.9%; in [7], 12.9%; in [8], -8.54%; in [9] it was -5.93%.

With `Cc1nc(C)n(C2CCCN(C(=O)c3cc(C(N)=O)cs3)C2)n1` (stereo unspecified), the Percent Effect is -7.57% in assay [1]; 13.9% in assay [2]; 0.492% in [3]; -4% in assay [4]; 0.718% with Trypanosoma cruzi; 1.07% in [5]. The Percent Effect in assay [6] is 8.92%; in the assay filed under Homo sapiens, -7.04%; in [7], 2.08%; in assay [8], 12.7%; in assay [9] it was -31.4%.

Take `CC(O)CN1CCN(C(=O)c2ccc3c(c2)COC3)CC1` (stereo unspecified): the Percent Effect was -5% in [1]; 10.1% in [2]; -4.14% in assay [3]; 3.8% in assay [4]; 6.14% with Trypanosoma cruzi; -4.18% in assay [5]. Besides, the Percent Effect is 3.19% in assay [6]; -12.6% in the assay filed under Homo sapiens; 4.43% in [7]; 16.5% in assay [8]; -13.8% in assay [9].

Take `Cc1ccc(C(=O)N2CCSCC2)cc1NC(=O)NCCO`: the Percent Effect in assay [1] is -5.08%; in assay [2], 2.74%; in assay [3] it was 6.7%; in assay [4], 18.5%; in the assay on Trypanosoma cruzi it was 1.39%; in assay [5], -1.2%. Moreover, the Percent Effect in assay [6] is 9.68%; in the assay filed under Homo sapiens it was 15.2%; in assay [7], 6.25%; in assay [8] it was 11.1%; in [9], -3.9%.

`CCn1cnnc1CNC(=O)N(C)Cc1ccc2c(c1)OCCO2`: the Percent Effect in assay [1] is -0.341%; in assay [2], -16.2%; in [3], -15.5%; in assay [4], -4.03%; in the assay with Trypanosoma cruzi, 0.66%; in assay [5], -14.8%. Besides, the Percent Effect is 14.6% in assay [6]; 2.89% in the assay filed under Homo sapiens; 9.36% in assay [7]; 25.9% in assay [8]; -8.11% in assay [9].

As for `COc1cc(CNC2CCc3nc(C(C)C)nn3C2)cc2c1OCO2` (stereo unspecified), the Percent Effect in assay [1] is -3.28%; in [2] it was 2.63%; in [3] it was -0.342%; in [4], 1.45%; with Trypanosoma cruzi, -0.28%; in assay [5], 3.24%. Besides, the Percent Effect in assay [6] was -0.592%; in the assay filed under Homo sapiens it was -4.24%; in [7], 1.48%; in assay [8] it was -6.17%; in [9] it was -3.88%.

Consider `Cc1nc(C2CCCN2CC(=O)NCCOc2ccccc2)no1` (stereo unspecified), for which the Percent Effect in assay [1] was -3.91%; in assay [2] it was 5.26%; in assay [3], -1.52%; in assay [4], 4.39%; with Trypanosoma cruzi, 3.38%; in [5], -0.383%. Also, the Percent Effect in [6] is 12.7%; in the assay listed under Homo sapiens, -2.83%; in assay [7], 0.49%; in [8], 7.32%; in [9], -12.7%.

In the case of `O=C(NCCNCC1CNc2ccnn2C1)c1ccc(F)cc1` (stereo unspecified), the Percent Effect in assay [1] was -2.2%; in [2], 8.11%; in [3], -6.99%; in [4], 25.4%; in the assay with Trypanosoma cruzi it was 8.3%; in assay [5], 0.476%. The Percent Effect in assay [6] is 11.6%; in the assay listed under Homo sapiens it was -0.126%; in assay [7] it was 5.82%; in [8], 14.6%; in assay [9] it was -2.41%.
